Source: PubChem
TRPM1 prom inh: MITF TRPM1 promoter inhibition in SK-MEL-5 cells. hit rate 0.83% among 330,000. SK-MEL-5 TRPM1 promoter luciferase, 24 h. inhibition, % at 12.5 µM;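 active = mean inhibition across replicates of 60% or more, whatever share of single replicates reaches that level; inconclusive = some that reach 60%, reason not given; inactive = mean inhibition across replicates below 60%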
Peg3 promoter: inhibitors of Peg3 promoter | AID 588405 | inhibition, % at 20 µM | hit rate 1.7% among 360,000 | HeLa PEG-Prom luciferase reporter, luminescence, overnight;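 active = inhibition of at least 50% at 20 µM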
KKLEB tox: counter-screen for CF NF-kB inhibitors: cytotoxicity; hit rate 0.36% among 360,000; KKLEB CF airway cells viability, ATPlite luminescence, overnight; active compounds read low; cells stimulated with P. aeruginosa culture filtrate; activity change (cytotoxicity), % at 5 µM;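 active = corrected activity change at or below -50% at 5 µM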
Shn3 inh set2: Schnurri-3 reporter inhibition in Clone20 osteoblasts; Clone20 osteoblast Shn3 3'UTR firefly luciferase, 24 h; inhibition, % at 12.5 µM; hit rate 0.52% among 360,000;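 active = mean inhibition of at least 75% with every replicate also reaching 75%; inconclusive = mean inhibition at least 75% but some replicate below; inactive = mean inhibition below 75%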;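 also: 0% = median of neutral control wells and 100% = pilot-screen positive control compound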
CF NFkB inh: inhibitors of cystic fibrosis induced NF-kB | KKLEB NF-kB-GFP reporter, PAF-induced, GFP fluorescence overnight | inhibition, % at 5 µM | hit rate 0.86% among 360,000 | AID 588850;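 active = at least 50% inhibition at 5 µM, scaled per plate between neutral and stimulator controls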;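 also: PAF is a Pseudomonas aeruginosa culture filtrate used as stimulus; plate controls were PAF-stimulated DMSO wells for no effect and unstimulated DMSO wells for full effect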
LMP1 NFkB inh: reduces LMP1-driven NF-kappaB luciferase signal | LMP1-induced NF-kappaB luciferase reporter cells, luminescence | inhibition, % at 12.5 µM | hit rate 0.69% among 350,000 | AID 504558; in the data active = inhibition above about 41%; inconclusive = no clear call, values can overlap the other calls;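 also: 0% = neutral control wells and 100% = reference inhibitor control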
Active calls of the source: *; u = inconclusive; x = not tested or not shown; ! = repeats disagree. Only some compounds are listed: those with a hit (about 2.9% of all), similar ones and a draw of the others.

SMILES	TRPM1 prom inh	Peg3 promoter	KKLEB tox	Shn3 inh set2	CF NFkB inh	LMP1 NFkB inh
CC[n+]1c(/C=C/c2ccc(N(C)C)cc2)ccc2ccccc21	90*	49	-13	u	-35	52*
CN(Cc1ccccc1)C(=O)c1csc(COCCO)n1	x	6	2	2	13	x
NC(N)=Nc1ccc(C=C2C=Cc3ccccc32)cc1	-2	104*	1	-4	0	-6
CCOC(=O)Cn1c(=NC(=O)C2COc3ccccc3O2)sc2cc(S(N)(=O)=O)ccc21 (centres undefined)	-10	3	4	-1	2	-6
CCSc1nc(-c2ccc(OC)cc2)cc(-c2ccccc2)c1C#N	10	22	-5	51	21	4
O=C1C=C(Nc2ccccc2C(=O)O)c2ccccc2C1=O	38	-2	4	-30	-6	-4
O=C(c1ccc(S(=O)(=O)c2ccccc2Cl)c([N+](=O)[O-])c1)N1CCN(Cc2ccccc2)CC1	76*	27	-6	83	34	24
Cc1ccc(CNC(=O)CSc2c3c(nc4ccc(Cl)cc24)CCCC3)o1	16	26	-16	84*	32	8
CC1CC(C)C(=NNC(N)=O)C(C(O)CC2CCC(=O)NC2=O)C1 (centres undefined)	13	37	-6	11	54*	25
NC1(CO)COC(c2ccccc2)OC1 (centres undefined)	x	-8	-3	6	11	-2
C=CS(=O)(=O)N(Cc1ccccc1Br)[C@H](CO)CC(C)C	-12	56*	-14	-14	25	-35
O=C(NCCc1cn2cccnc2n1)C1CCC(=O)N(Cc2ccccc2F)C1 (centres undefined)	x	2	7	-21	5	-5
Cc1cccc(Nc2nc(Cl)ncc2F)c1C	-10	0	0	-6	14	53*
CCCc1cc(=O)oc2cc(C)cc(OCC(=O)N3C[C@H]4C[C@@H](C3)c3cccc(=O)n3C4)c12	x	24	10	-12	-21	x
COc1ccc(C2CC(c3ccccc3)=NN2C(=O)COC(=O)c2cnc(Cl)c(Cl)c2)cc1 (centres undefined)	11	99*	-7	-1	13	8
O=C1CCCCCN1C(=O)c1ccccc1	-2	5	-4	-4	10	18
CCN(CC)C(=O)C1=C(C)N(CCCN2CCCC2=O)C(=O)C(CC(=O)NC2CCCCC2)C1 (centres undefined)	x	-8	-7	-21	-15	3
COC(=O)Cc1ccc(NC(=O)c2ccc(C(C)(C)C)cc2)cc1	59	-44	-8	73	5	48*
Nc1nc(=O)n(C2OC(CO)C(O)C2O)cc1F (centres undefined)	x	35	-13	76	1	x
O=C(C=C(O)c1ccc(Cl)cc1)C(=O)NNC(=O)C(O)(c1ccccc1)c1ccccc1	7	2	5	98*	-10	-1
O=[N+]([O-])c1cc(C(F)(F)F)cc([N+](=O)[O-])c1NCCNC(=S)Nc1ccc(Cl)c(Cl)c1	-5	53*	-29	x	42	1
CN(C)c1ccc(S(=O)(=O)N2CCCCC2)cc1NC(=O)CCNC(=O)c1ccccc1Cl	1	17	-4	-5	0	0
O=C(Nc1cccc(O)c1)c1cccc(C(=O)Nc2cccc(O)c2)c1	7	4	0	-14	-12	5
OC(c1cc(-c2ccc(C(F)(F)F)cc2)nc(C(F)(F)F)c1)C1CCCCN1 (centres undefined)	100*	109*	-70*	96*	68*	-12
CC(NC(=O)CCOc1ccccc1)c1ccccc1 (centres undefined)	-4	-16	-1	2	1	74*
SMILES	TRPM1 prom inh	Peg3 promoter	KKLEB tox	Shn3 inh set2	CF NFkB inh	LMP1 NFkB inh
O=C(O)c1c[nH]c2nccnc12	x	6	8	-3	19	-1
CCc1ccc(S(=O)(=O)Nc2c(C)n(C)n(-c3ccccc3)c2=O)cc1	0	3	2	3	2	0
COc1ccc(C[C@@H]2OC3(C=CC(=O)C=C3)O[C@H]2Cc2ccc(OC)cc2)cc1	100*	103*	-78*	94*	85*	79*
CC1(C(=O)NS(=O)(=O)c2cccc(C#N)c2)CCN1C(=O)Cc1cc(F)ccc1F (centres undefined)	x	6	4	9	-9	x
COCCNC(=O)C(OC(=O)c1ccco1)c1ccc(OC)cc1 (centres undefined)	0	11	-2	-35	-1	4
COc1cc(-c2cnc3c(NC=O)cc(-c4cccc(NC(C)=O)c4)cn23)cc(OC)c1OC	x	64*	-67*	21	84*	x
COc1ccc(C(=O)O/N=C(\N)Cc2ccc(Cl)cc2)cc1OC	3	113*	-14	12	12	-9
CC(=O)Nc1ccc(S(=O)(=O)/N=C2\C(=O)c3ccccc3C([O-])=C2n2cc[n+](-c3ccccn3)c2)cc1	48	-2	10	x	-40	39
O=C1CC(SC(=NCc2ccc3c(c2)OCO3)Nc2ccccc2)C(=O)N1 (centres undefined)	-4	-15	-7	-10	-7	55*
CCCN1C(=O)C2(SC(NC(C)=O)=NN2C(C)=O)c2cc(C)cc(C)c21 (centres undefined)	-1	8	-3	x	17	54*
CCCCCCC(=O)N(O)C1CC(=O)N(Cc2ccccc2)C1=O (centres undefined)	5	35	-9	-23	48	52*
COc1cc(OC)c2ccc(=O)oc2c1C(CCN1CCCC1)c1ccc2c(c1)OCO2 (centres undefined)	-12	-8	-18	20	22	1
COc1ccccc1-c1noc2c1C(=O)N(Cc1cn(Cc3ccccc3)nn1)CC2	x	20	6	1	-26	x
Cc1[nH]c2ccccc2c1C(=O)CSc1nc2ncc(Cl)cc2[nH]1	13	115*	4	36	-1	-18
CN(C)CCOc1ccc2c(c1)C(=O)C(=Cc1ncc([N+](=O)[O-])n1C)C2	x	103*	-16	51	-64	25
Cc1cccc(NC(=O)c2ncn3c2C(=O)N[C@H](C)C3)c1	x	-7	14	-7	-10	x
COc1ccc(NC(=S)NC(NC(=O)/C=C/c2ccccc2)C(Cl)(Cl)Cl)cc1 (centres undefined)	7	53*	-3	24	3	3
O=C(CSc1nnnn1-c1ccccc1)Nc1nsc(-c2ccccc2)n1	-3	-42	-2	12	45	10
OC(c1ccccc1)C(O)c1ccccc1 (centres undefined)	x	9	2	8	8	x
COc1ccc(-c2coc3c(C(=O)NCC(C)C)cccc23)c(C)c1	x	2	-9	15	25	x
CC(=O)OCC(=O)C1(O)CCC2C3CCC4CC(O)CCC4(C)C3C(=O)CC21C (centres undefined)	x	6	10	23	-21	x
CCc1ccccc1N1CC(C(=O)Nc2cc(S(=O)(=O)N3CCCC3)ccc2Cl)CC1=O (centres undefined)	-5	18	-4	28	4	1
